High-throughput results deposited in PubChem BioAssay by National Center for Advancing Translational Sciences (NCATS).
SW480 rereplic = A quantitative high throughput screen for small molecules that induce DNA re-replication in SW480 colon adenocarcinoma cells. SW480 DNA re-replication, Hoechst DNA content imaging, 48 h. Potency, µM (titrated, usually from 46.1 µM), hits mostly activators. hit rate 1.8% among 340,000. AID 624297, 2012; also: nearly all actives have a fitted effect of over 55% in size
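DNA re-replication was detected as more nuclei of elevated Hoechst intensity after 48 hr exposure to compound (23 nL pinned per well of 250 cells).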
KB-V1 MDR tox = qHTS assay for MDR1-selective chemotherapeutics: Primary screen using the drug-selected MDR subline cells KB-V1. KB-V1 MDR cells viability, CellTiter-Glo, 72 h. Potency, µM (doses to about 46.1 µM), most hits filed as cytotoxic. hit rate 3.4% among 400,000; also: nearly all actives have a fitted effect of over 60% in size
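Drug-selected KB-V1 cells, grown in DMEM lacking phenol red with 10% FBS, receive compound titrations; after three days at 37 degrees C, surviving cell ATP is quantified by CellTiter-Glo luminescence and responses normalized and curve-fitted.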
HT1080NT lethal = qHTS for induction of synthetic lethality in tumor cells producing 2HG: qHTS for the HT-1080-NT fibrosarcoma cell line; HT-1080-NT fibrosarcoma viability, CellTiter-Glo ATP luminescence, 48 h; Potency, µM (series often up to 46.1 µM), hits mostly cytotoxic; hit rate 1.6% among 360,000; AID 686970, 2013;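 also: NT is the 2HG producing partner of a matched IDH1 knockdown line; nearly all actives have a fitted effect of over 55% in size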
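Fibrosarcoma NT cells, 750 per well in 5% FBS RPMI, were exposed to compound for 48 hours. Viability: CellTiter-Glo luminescence.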
KB-3-1 cytotox = qHTS assay for MDR1-selective chemotherapeutics: Primary screen using the parental adenocarcinoma cell KB-3-1 | KB-3-1 viability, CellTiter-Glo ATP luminescence, 72 h | Potency, µM (titrated, usually from 46.1 µM), most hits filed as cytotoxic | hit rate 1.4% among 400,000; also: nearly all actives have a fitted effect of over 60% in size
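Parental KB-3-1 adenocarcinoma cells in phenol-red-free DMEM with 10% FBS were pin-treated with compounds at several concentrations, incubated 72 h at 37 °C, and viability read by CellTiter-Glo luminescence; concentration-effect curves were fitted after normalization.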
HT1080 IDH1KD tx = qHTS for induction of synthetic lethality in tumor cells producing 2HG: qHTS for the HT-1080-IDH1KD cell line; HT-1080 IDH1 knockdown viability, ATP luminescence, 48 h; Potency, µM (titrated, usually from 46.1 µM), actives largely listed as cytotoxic; hit rate 2% among 360,000; AID 686971, 2013
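After a 2 h attachment period, IDH1KD HT-1080 cells took pin-transferred compound for 48 h at 37 °C; ATP-based luminescence after 10 min room-temperature reagent incubation reported viability.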
MCF10A rereplic = A quantitative high throughput screen for small molecules that induce DNA re-replication in MCF 10a normal breast cells; Potency, µM (highest dose often 46.1 µM), usual class: activators; MCF 10A DNA re-replication, Hoechst nuclear intensity, 48 h; hit rate 2.9% among 350,000; also: nearly all actives have a fitted effect of over 50% in size
Numbers stand for hits; i = inactive; ? = inconclusive; nt = not tested or not shown; [ ] = remark or other dose. Most compounds without a hit are left out; they make up all but 7.9% or so of the library. Calls follow the shape of the dose curve; as a rule, active = well fitted curve in the direction sought with a large enough effect; inconclusive = small, poorly fitted or top-dose-only effect, or another doubt; inactive = no such curve, though single readings can be large; an effect the other way counts as inactive or inconclusive.

SMILES	SW480 rereplic	KB-V1 MDR tox	HT1080NT lethal	KB-3-1 cytotox	HT1080 IDH1KD tx	MCF10A rereplic
COc1ccc(C(=O)c2oc3ccccc3c2N)cc1	18µM	i	i	i	i	18µM
O=C(Nc1ccc(Cl)cc1C(F)(F)F)C(Sc1nnc(-c2cccs2)o1)c1ccccc1 (stereo not given)	nt	14.6µM	?	?	10.3µM	1.64µM
CCN(CC)S(=O)(=O)c1cccc(C(=O)N/N=C/c2ccc(O)c(O)c2O)c1	i	i	?	i	?	i
Cc1nnnn1/C(=C\c1ccccc1)C(=O)OCC(=O)NC1CCCCC1	23µM	i	?	i	18µM	?
N#CCCn1cc(/C=N/O)c(-c2ccc(Cl)cc2)n1	i	i	i	i	i	i
CN(C)CCN1C(=O)c2oc3ccccc3c(=O)c2C1c1cccc(Br)c1 (stereo not given)	i	10.3µM	i	i	i	i
N/C(=N\N=C\c1ccnc2ccccc12)SC1CC(=O)N(c2ccc(Br)cc2)C1=O (stereo not given)	i	i	i	i	i	7.3µM
CCCCC(=O)NC(c1ccc([N+](=O)[O-])cc1)c1c(O)ccc2ccccc12 (stereo not given)	?	16.4µM	16.4µM	?	?	?
Clc1ccc(-c2cn(-c3ccc(Cl)cc3)c3[n+]2CCCCC3)cc1	i	i	i	?	i	i
COc1ccc(-c2nc(-c3ccc(O)cc3O)cs2)cc1OC	?	?	?	i	?	21µM
COc1ccc(-c2cc(C(F)(F)F)nc(N3CCN(C)CC3)n2)cc1	i	12µM	?	?	?	?
COc1ccccc1CNC(=O)c1cc(-c2cc(F)ccc2OC(C)C)n[nH]1	nt	i	i	i	i	nt
Cc1ccc(NC(=O)Cn2nnc(C(=O)NCc3cccs3)c2N)cc1	i	i	?	i	?	i[0.0737 µM]
O=C(CSc1nc2c(oc3ccccc32)c(=O)n1Cc1ccco1)Nc1ccccc1Cl	nt	i	nt	i	nt	nt
N#Cc1ccsc1NC(=O)COC(=O)c1ccc2ccccc2c1	i	i	i	i	i	i
COc1ccc(-c2cc3nc(NCc4ccc(C)cc4C)n(C)c(=O)c3s2)cc1OC	nt	2.59µM	i	14.6µM	i	nt
O=C(NCCc1ccccc1)c1nccc2ccccc12	i	i	i	i	i	i
CCCCN(Cc1ccccc1)S(=O)(=O)c1cc(Br)cc2c1N(C(C)=O)C(C)C2 (stereo not given)	i	21µM	?	i	?	i
COc1ccccc1OCc1ccc(C(=O)Nc2ccncc2)o1	i	?	i	23µM	?	i
Nc1c(C(=O)NCc2ccco2)c2nc3ccccc3nc2n1CCc1ccccc1	7.3µM	?	?	i	i	1.8µM
COc1cc(-c2cc(NC(C)=O)c3ncc(-c4ccccc4)n3c2)cc(OC)c1OC	nt	?	?	i	?	nt
O=C(c1ccc(CS(=O)c2cccc(Cl)c2)o1)N1CCN(c2ccccn2)CC1 (stereo not given)	i	?	?	7.3µM	?	?
CCc1c(C)nc2nncn2c1NCc1ccccc1	nt	?	nt	i	nt	nt
CCc1cc2c(=O)[nH]c(-c3ccccn3)nc2s1	6.5µM	?	i	12µM	?	12µM
CCOc1ccc(NC(=O)c2nc3nc(C)cc(C(F)F)n3n2)cc1	nt	i	nt	i	nt	nt
SMILES	SW480 rereplic	KB-V1 MDR tox	HT1080NT lethal	KB-3-1 cytotox	HT1080 IDH1KD tx	MCF10A rereplic
COc1ccc(-c2cc(=Nc3ccc(C(=O)O)cc3)c3cc(C)ccc3o2)cc1	i	i	i	i	i	i
CCn1c(=O)c(C(=O)NNC(=O)c2ccccc2Cl)c(O)c2ccccc21	i	?	?	i	i	i
COc1cc(CC(=O)N(C)CC(=O)Nc2cc(C)ccc2C)cc(OC)c1OC	i	i	i	i	i	i
Cn1c(CNc2ccc(F)cc2)nc2ccccc21	i	i	i	i	?	i
C/C(=N\NC(N)=S)c1ccc(Cl)s1	?	6.5µM	i	16µM	i	?
CCCCNS(=O)(=O)c1ccc(NC(=O)Cc2ccc(OC)cc2)cc1	i	i	i	i	i	i
C=CCNC(=S)Nc1sc2c(c1C(=O)OCC)CC(C(C)C)OC2 (stereo not given)	?	?	6.3µM	i	7.9µM	12µM
COc1ccc(NC(=S)NC(NC(=O)/C=C/c2ccccc2)C(Cl)(Cl)Cl)cc1 (stereo not given)	i	i	?	?	?	?
CCOC(=O)c1cnc(SCc2nc(N)nc(Nc3ccc(F)cc3)n2)nc1N	?	?	i	?	?	3.7µM
CC(C)(CO)C(O)C(=O)NCCCC(=O)O (stereo not given)	i	nt	nt	nt	nt	i
CC(C)OCCCn1c(=N)c(C(N)=S)cc2c(=O)n3ccccc3nc21	5.8µM	?	i	i	i	9.2µM
CCOc1ccc(C(=O)c2cn(CC(=O)Nc3ccc(OC)cc3)c3cc4c(cc3c2=O)OCCO4)cc1	nt	i	nt	i	nt	nt
Cc1cn(C)c(CC(=O)Nc2ccc(F)cc2Cl)c1C(=O)O	nt	i	nt	i	nt	nt
N#Cc1c(C(F)(F)F)cc(-c2ccccc2Cl)[nH]c1=O	i	?	i	?	i	15µM
COc1cc(C2C(C#N)=C(N)Oc3cc(O)ccc32)cc2c1OCO2 (stereo not given)	i	?	?	?	20.6µM	?
O=C1C2C3C=CC(CO)(O3)C2C(=O)N1c1ccccc1-c1ccccc1 (stereo not given)	10.3µM	i	3.16µM	i	1.58µM	7.31µM
NC(=Nc1nc(-c2ccccn2)cc2ccccc12)c1ccccn1	?	0.731µM	i	?	?	?
COc1cccc(-c2cc(C(F)(F)F)nc(N3CCCCC3)n2)c1	i	i	i	i	i	16µM
COc1cc(OC)cc(C(=O)NC(C)CNc2ccc(Cl)cc2[N+](=O)[O-])c1 (stereo not given)	i	i	i	i	i	i
COc1cccc(S(=O)(=O)N(C)C[C@@H]2OCc3cnnn3CCCC(=O)N([C@@H](C)CO)C[C@H]2C)c1	nt	i	i	i	i	nt
